This is an account of results in PubChem BioAssay (NCATS).

Activity calls are given as the source filed them. The rule behind the calls is not given here.
Potency is the fitted concentration of half-maximal effect.

In this experiment the test system is HIV-1 nucleocapsid protein NCp7 (binding to TG oligonucleotide). Briefly: HIV Nucleocapsid (AID 346).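 Note: potency is for inhibitors that block NC binding and lower polarization.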 The following applies: HIV-1 NC / fluorescein-TGTGTGTG probe, fluorescence polarization. In outline: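 10 nM TG4xF probe with 100 nM nucleocapsid protein in high-salt Hepes pH 7.5 (250mM NaCl) containing 1uM ZnCl2 and reducing agents. Compound inhibition of binding was read as fluorescein polarization after 1 hr at room temperature.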
Background: In fluorescence polarisation assays a small probe gives low polarisation when free and higher when bound to something large.
As to `Cc1noc(C)c1-c1nccc(N2CCN(C)CC2)n1`, the Potency is > 20 µM (inactive). In the case of `COc1ccc(NC(=O)N2CC3(CCN(C(=O)c4ccco4)CC3)C2)cc1`, the Potency is > 20 µM (inactive). `COc1ccc2[nH]cc(CCNc3ncncc3-c3ccccc3C)c2c1`: the Potency is > 20 µM (inactive). With `O=C(c1csnn1)N1CCC2(CCN(Cc3ccccc3)CC2)CC1` the figure was > 20 µM (inactive).

Regarding `CN(C)c1ccc(-c2ccc3ncnc(NCc4ccccc4)c3c2)cc1`, the Potency was > 20 µM (inactive). With `COc1ncc2nc(C)c(=O)n(C3CC3)c2n1`, the Potency is > 20 µM (inactive). Turning to `COc1ccccc1CN1CCCC2(CCNCC2)C1`, the Potency is > 4 µM (inactive). Consider `COc1ccc2[nH]cc(CCNc3ncncc3-c3ccccc3OC)c2c1`, for which the Potency is > 20 µM (inactive). With `O=c1c(-c2cc(F)cc(F)c2)nc2cnc(N3CCNCC3)nc2n1C1CC1` the figure was > 20 µM (inactive); with `CN1CCCC2(CCN(C(=O)c3cc(C(F)(F)F)cc(C(F)(F)F)c3)CC2)C1`, > 20 µM (inactive). On to `COC(=O)N1CCC[C@@]2(CCN(c3ccncc3)C2)C1`, for which the Potency was > 20 µM (inactive). In the case of `CS(=O)(=O)Nc1cccc(-c2ccc3ncnc(NCc4cccnc4)c3c2)c1`, the Potency was > 20 µM (inactive). Regarding `O=C(Nc1cccc(F)c1)N1CCCC2(CCN(S(=O)(=O)c3ccccc3)CC2)C1`, the Potency was > 20 µM (inactive). On to `COCCNc1ncnc2ccc(-c3c(C)noc3C)cc12`, for which the Potency was > 20 µM (inactive). `O=C(c1ccncc1)N1CCC2(CC1)CN(c1ccccn1)C2`: the Potency is > 20 µM (inactive). In the case of `O=c1cnc2cnc(N3CCOCC3)nc2n1CCc1ccccc1`, the Potency was > 20 µM (inactive).
